Laboratory results taken from PubChem BioAssay (NCI).
Compounds without any hit were thinned out: in the full panel of roughly 79,000, 15% have a hit. Unmarked numbers belong to inactive results. Activity calls are given as the source filed them. Rule as the data show it: active = growth inhibition above about 70%; inactive = the rest.

Assay: NCI Yeast Anticancer Drug Screen. Data for the mlh1 strain (AID 171);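 also: 0% = growth of vehicle-treated control cultures of the same strain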
Conditions: S. cerevisiae mlh1 strain growth inhibition, active compounds read high
Procedure: Growth inhibition of yeast strains with defined genetic alterations is measured as a screen for potential anti-cancer activity. Selected strains with alterations in DNA damage repair or cell cycle control were exposed to compounds and growth inhibition was measured relative to vehicle treated controls. The strain used in this assay is mlh1

SMILES	growth inhibition (at 1.2 µM) [%]	growth inhibition (at 3.7 µM) [%]	growth inhibition (at 11.0 µM) [%]	growth inhibition (at 33.0 µM) [%]	growth inhibition (at 100.0 µM)
CC(=O)OCC(C)Cc1cc2c(cc1Br)OCO2 (stereo not given)	-21	-8	-10	-11	62%
CN1C(=O)c2ccc3ccccc3c2C1=O	2	3	22	29	27%
O=Cc1ccc2c(c1)C(=O)c1ccccc1C2=O	2	1	10	44	82% (active)
O=C(c1ccc([N+](=O)[O-])cc1)C1N=NCC1c1ccccc1 (stereo not given)	-1	0	3	5	64%
CCOC(=O)C1N=[N+](c2ccccc2)C(=O)/C1=C\n1c(=S)[nH]c2ccc([N+](=O)[O-])cc21 (stereo not given)	0	1	2	4	8%
CCc1nc2ccc(NCCN(C)C)c3c(=O)c4ccccc4n1c23	37	38	29	23	40%
COc1ccc(/C=C2\NC(=S)N(/C=C3\C(=O)Oc4ccccc4C3=O)C2=O)cc1	-1	1	1	9	25%
COc1cc2ccnc(-c3c4ccccc4c(N)c4c(OC)c(OC)ccc34)c2cc1OC	-4	-2	0	2	52%
